In PubChem BioAssay (EPA / NIEHS):
Records with an inconclusive call do not appear. The source made the active and inactive calls. The calls were made as follows, unless noted: active = hit-call score of the fitted dose curve at least 0.9, where 1 is the maximum; inactive = score below 0.9.

What was measured:
[1] = CCTE_Shafer_MEA_dev_firing_rate_mean: CCTE's Neural Network Formation Assay for Mean Firing Rate, Shafer Lab (AID 2284031);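 also: AUC of well mean spike rate recorded on DIV 5 7 9 and 12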
Method in brief: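 Extracellular spike frequency, AUC over DIV 5–12 recordings, in rat cortical neuron MEA cultures dosed from plating; loss direction vs DMSO.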

[2] = CCTE_Shafer_MEA_dev_burst_rate: CCTE's Neural Network Formation Assay for Burst Rate, Shafer Lab (AID 2284042)
Method in brief: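 Developmental network assay measuring how 12-day exposure of rat cortical neuron cultures alters bursting on extracellular MEA recordings. Values are AUC of well-mean burst rate across four recording days, relative to DMSO vehicle.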

[3] = CCTE_Shafer_MEA_dev_burst_duration_mean: CCTE's Neural Network Formation Assay for Mean Burst Duration, Shafer Lab (AID 2284045)
Method in brief: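 Mean single-electrode burst duration (first to last spike), averaged over bursting electrodes per well, then integrated as area-under-curve across recordings at days 5, 7, 9 and 12. Rat cortical cultures on MEAs, compound present from plating, refreshed at feeds.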

[4] = CCTE_Shafer_MEA_dev_interburst_interval_mean: CCTE's Neural Network Formation Assay for Mean Interburst Interval, Shafer Lab (AID 2284046);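 also: well-mean interburst interval of bursting electrodes as AUC over four recording days; curve fitted for decrease in interburst interval relative to DMSO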
Method in brief: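 Network formation assay in primary rat cortical cultures, exposed from DIV 0 to 12. Mean interburst interval per well, integrated as AUC over four recordings.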

[5] = CCTE_Shafer_MEA_dev_inter_network_spike_interval_mean: CCTE's Neural Network Formation Assay for Mean Inter-network Spike Interval, Shafer Lab (AID 2284047)
Method in brief: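 Compound was given at plating to primary rat cortical neurons and renewed with full medium changes on DIV 5 and 9. Extracellular activity was recorded on days 5, 7, 9, 12; AUC values were fitted for loss relative to DMSO control.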

[6] = CCTE_Shafer_MEA_dev_network_spike_number: CCTE's Neural Network Formation Assay for Number of Network Spikes, Shafer Lab (AID 2284048);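 also: synchronized bursts across electrodes counted on days 5 7 9 12 and integrated as AUC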
Method in brief: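 Number of network spikes (coordinated firing across electrodes) recorded on days 5, 7, 9 and 12 and summarised as area under the curve. Rat cortical cultures on MEA, continuous compound exposure with full medium/treatment exchange at DIV 5 and 9.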

[7] = CCTE_Shafer_MEA_dev_network_spike_peak: CCTE's Neural Network Formation Assay for Mean Number of Electrodes in Network Spike, Shafer Lab (AID 2284049)
Method in brief: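 Rat cortical primary culture, 1.5 x 10^5 cells/well, 48-well MEA (16 electrodes/well). Dosing day 0 through DIV 12, full media/compound exchange DIV 5, 9. AxIS adaptive spike detection; AUC over days 5/7/9/12; loss-of-signal vs DMSO.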

[8] = CCTE_Shafer_MEA_dev_spike_duration_mean: CCTE's Neural Network Formation Assay for Mean Spike Duration, Shafer Lab (AID 2284051);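 also: mean network spike duration pooled as area under curve over DIV 5 to 12 recordings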
Method in brief: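 With DMSO as baseline, loss of mean network spike duration was scored from extracellular recordings of rat cortical neurons on MEA plates. Exposure spanned plating to DIV 12; the four recording days were collapsed into one AUC value.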

[9] = CCTE_Shafer_MEA_dev_network_spike_duration_std: CCTE's Neural Network Formation Assay for Standard Deviation of Network Spike Duration, Shafer Lab (AID 2284052);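 also: hits are decreases in network spike duration SD versus DMSO vehicle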
Method in brief: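 Developing networks of rat cortical neurons were exposed over twelve days in vitro on 48-well MEA plates. Trapezoidal AUC of recordings (DIV 5–12) was analysed for signal loss relative to DMSO vehicle.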

[10] = CCTE_Shafer_MEA_dev_per_network_spike_spike_number_mean: CCTE's Neural Network Formation Assay for Mean Number of Spikes in a Network Spike, Shafer Lab (AID 2284053)
Method in brief: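 First, rat cortical cells (1.5 x 10^5/well) were seeded onto MEA wells; second, dosing began at plating and was refreshed on DIV 5 and 9; finally, network-spike spike counts across DIV 5–12 were summarized as AUC.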

[11] = CCTE_Shafer_MEA_dev_per_network_spike_spike_percent: CCTE's Neural Network Formation Assay for Percent of Spikes in a Network Spike, Shafer Lab (AID 2284054)
Method in brief: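 Metric: fraction of spikes falling in a 0.05 s window at network-spike peaks. Recordings were made on days 5, 7, 9 and 12 and collapsed by trapezoidal AUC. Cultures were rat cortical neurons on MEA plates, dosed continuously from plating, re-dosed at media changes.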

[12] = CCTE_Shafer_MEA_dev_LDH: CCTE's Lactate Dehydrogenase Assay for Cytotoxicity in the Neural Network Formation Assay, Shafer Lab (AID 2284068; active = hit-call score of the fitted dose curve at least 0.9, where 1 is the maximum;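 also: exposure for twelve days from plating with re-dosing on DIV 5 and 9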)
Method in brief: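 Developing rat cortical networks on MEA plates are exposed to compound for 12 days from plating. LDH activity is measured spectrophotometrically, with DMSO as baseline.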

[13] = CCTE_Shafer_MEA_dev_mutual_information_norm: CCTE's Neural Network Formation Assay for Mutual Information Normalization, Shafer Lab (AID 2284091)
Method in brief: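 Shared information across electrodes, tracked on days 5, 7, 9 and 12 of network development and collapsed as trapezoidal area under the curve. Rat cortical cultures were treated continuously from plating, with treatment renewed at feeds on DIV 5 and 9; DMSO baseline, negative-direction fit.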

[14] = CCTE_Shafer_MEA_dev_correlation_coefficient_mean: CCTE's Neural Network Formation Assay for Mean Correlation Coefficient, Shafer Lab (AID 2284093)
Method in brief: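 Extracellular firing from rat cortical networks on 48-well MEAs, DMSO-referenced, negative fitting direction. Compound present from plating to DIV12; mean pairwise correlation per well integrated over DIV5–12 recordings by trapezoidal AUC.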

[15] = CCTE_Mundy_HCI_Cortical_Synap_Neur_Matur_NeuriteSpotCountPerNeuriteLength: CCTE's Synaptogenesis and Neurite Maturation Assay in rat cortical cells for Neurite Spot Count per Neurite Length, Mundy Lab (AID 2284210)
Method in brief: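 Synaptophysin spots per unit neurite length, measured by automated imaging of MAP2/synaptophysin/Hoechst-stained neurons. Cultures from rat cortex received chemical at DIV 7 with media change through DIV 12; glial growth arrested by AraC at DIV 5; DMSO baseline.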

[16] = CCTE_Mundy_HCI_Cortical_Synap_Neur_Matur_BPCount: CCTE's Synaptogenesis and Neurite Maturation Assay in rat cortical cells for Branch Point Count, Mundy Lab (AID 2284211)
Method in brief: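 In this multiplexed morphology assay, cortical cells from rat receive chemicals at DIV 7 and are fixed at DIV 12, then immunostained and imaged; branch points are counted, with DMSO as baseline.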

[17] = CCTE_Mundy_HCI_Cortical_NOG_NeuriteCount: CCTE's Neurite Outgrowth Assay in rat cortical cells for Neurite Count, Mundy Lab (AID 2284212);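 also: cells fixed about two days after chemical exposure began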
Method in brief: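 Rat cortical primary cells; compound added 2 h post-plating, 1/10 dilution of working solution. Anti-betaIII-tubulin/AF488 ICC; ArrayScan neurite count vs DMSO.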

[18] = CCTE_Mundy_HCI_Cortical_NOG_NeuriteLength: CCTE's Neurite Outgrowth Assay in rat cortical cells for Neurite Length, Mundy Lab (AID 2284213)
Method in brief: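 First, rat primary cortical cells were plated and, 2 h later, given test chemical as a 1/10 dilution. Finally, βIII-tubulin immunostaining enabled automated imaging of neurite length.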

[19] = CCTE_Mundy_HCI_Cortical_Synap_Neur_Matur_NeuriteLength: CCTE's Synaptogenesis and Neurite Maturation Assay in rat cortical cells for Neurite Length, Mundy Lab (AID 2284214)
Method in brief: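 DMSO-normalised neurite length, from high-content imaging of anti-MAP2-stained rat cortical cells fixed at DIV 12. Glia were suppressed with AraC (DIV 5) before chemical exposure from DIV 7.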

[20] = CCTE_Mundy_HCI_Cortical_Synap_Neur_Matur_SynapseCount: CCTE's Synaptogenesis and Neurite Maturation Assay in rat cortical cells for Synapse Count, Mundy Lab (AID 2284218)
Method in brief: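 Endpoint: synapses/neuron by HCI (synaptophysin puncta on MAP2-labelled neurites, Hoechst nuclei). Rat primary cortical cells, AraC DIV 5, dosed DIV 7, fixed DIV 12; DMSO negative control.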

[21] = CCTE_Mundy_HCI_hN2_NOG_NeuriteCount: CCTE's Neurite Outgrowth Assay in human hN2 cells for Neurite Count, Mundy Lab (AID 2284219; active = hit-call score of the fitted dose curve at least 0.9, where 1 is the maximum)
Method in brief: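 In this morphology assay, hNP1-derived neurons received test chemical 2 h post-plating and were fixed two days later in warm paraformaldehyde/sucrose containing Hoechst 33342. Neurites, labelled by rabbit anti-βIII-tubulin (1:800) and Alexa Fluor-488 (1:500), were counted automatically.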

[22] = CCTE_Mundy_HCI_hN2_NOG_NeuriteLength: CCTE's Neurite Outgrowth Assay in human hN2 cells for Neurite Length, Mundy Lab (AID 2284220; active = hit-call score of the fitted dose curve at least 0.9, where 1 is the maximum)
Method in brief: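 Plate hNP1-derived neurons, then add chemical 2 h later as a 1/10 dilution. Stain with anti-βIII-tubulin then Alexa Fluor-488 secondary, and image automatically to measure neurite length.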

[23] = CCTE_Mundy_HCI_Cortical_Synap_Neur_Matur_NeuriteCount: CCTE's Synaptogenesis and Neurite Maturation Assay in rat cortical cells for Neurite Count, Mundy Lab (AID 2284222);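 also: exposure from day 7 to day 12 in vitro with readout at day 12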
Method in brief: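 In this multiplexed morphology readout, rat primary cortical neurons are fixed at DIV 12 following dosing at DIV 7 and stained for MAP2, synaptophysin and nuclei. High-content image analysis yields neurite count.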

[24] = CCTE_Mundy_HCI_Cortical_Synap_Neur_Matur_CellBodySpotCount: CCTE's Synaptogenesis and Neurite Maturation Assay in rat cortical cells for Cell Body Spot Count, Mundy Lab (AID 2284223)
Method in brief: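 Rat cortical neurons; AraC @ DIV 5; dose + media change DIV 7; fix DIV 12; anti-MAP2/anti-synaptophysin IF, Hoechst; HCI count of soma synaptophysin puncta/neuron; DMSO = negative control.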

[25] = CCTE_Mundy_HCI_Cortical_NOG_NeuronCount: CCTE's Neurite Outgrowth Assay in rat cortical cells for Neuron Count, Mundy Lab (AID 2284236; active = hit-call score of the fitted dose curve at least 0.9, where 1 is the maximum;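 also: neurons counted by imaging betaIII-tubulin and Hoechst stained cortical cells; cells exposed to compound for about 48 hours before fixation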)
Method in brief: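 Read-out: neuron number by high-content imaging of betaIII-tubulin (Alexa Fluor-488) and Hoechst-labelled rat primary cortical cells.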

[26] = CCTE_Mundy_HCI_Cortical_NOG_BPCount: CCTE's Neurite Outgrowth Assay in rat cortical cells for Branch Point Count, Mundy Lab (AID 2284237)
Method in brief: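 Measured 50.33 h after dosing, this morphology endpoint uses rat primary cortical cultures labelled for betaIII-tubulin. Branch points are quantified by high-content imaging, with DMSO as negative control and baseline.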

[27] = CCTE_Mundy_HCI_hNP1_Casp3_7: CCTE's Caspase-Glo 3/7 Assay in human neuroprogenitor cells for Apoptosis, Mundy Lab (AID 2284240)
Method in brief: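 Apoptosis is scored by activated caspase-3/7 luminescence in WA09-derived neural progenitor cells, measured 26.5 h after chemical dosing. Values represent gain of signal relative to DMSO vehicle.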

[28] = Tanguay_ZF_120hpf_MUSC: Oregon State University Tanguay Lab 120 Hour Post-fertilization zebrafish Assay for Muscle Malformation (AID 2284401)
Method in brief: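 Scored as a binary brightfield endpoint at 120 hpf, fitted versus DMSO. Single dechorionated wild-type (Tropical 5D) zebrafish embryos per well, statically exposed at 28C from 6 hpf onward with final DMSO 0.64%.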

Measured: outcome

C=CCN1CC[C@]23c4c5ccc(O)c4O[C@H]2C(=O)CC[C@@]3(O)[C@H]1C5
not listed: [28]
inactive: all other assays above

FC1CC(F)(F)C(F)(F)C1(F)F (stereo unspecified)
inactive: [28]

O=S(=O)(Cl)C(F)(F)C(F)(F)C(F)(F)C(F)(F)C(F)(F)C(F)(F)C(F)(F)C(F)(F)F
inactive: [28]

FC(F)=C(F)C(F)(F)C(F)(F)C(F)(F)C(F)(F)C(F)(F)C(F)(F)F
inactive: [28]

O=C(O)C(F)(F)C(F)(F)C(F)(F)C(F)(F)C(F)(F)C(F)(F)C(F)(F)C(F)(F)C(F)(F)C(F)(F)C(F)(F)C(F)(F)F
inactive: [28]
